Measurements from ChEMBL document CHEMBL4808148, “HDAC6 screening dataset using tau-based substrate in an enzymatic assay yields selective inhibitors and activators” (2021).
The campaign covered roughly 5,600 compounds. About 390 (7%) showed an effect of 50% or more. The sample holds strong results, similar compounds and a random draw of the others, so the mix is not that of the screen. Non-standard residues stand in square brackets, D forms with d. Residues, ends and D or L forms follow the SMILES beside them. αMeP = C[C@@]1(C(=O)O)CCCN1

Assays:
[1] = target: T1, Protein deacetylase HDAC6 (Homo sapiens) (UniProt Q9UBN7); details: at 10 µM
T1 sequence (whole entry): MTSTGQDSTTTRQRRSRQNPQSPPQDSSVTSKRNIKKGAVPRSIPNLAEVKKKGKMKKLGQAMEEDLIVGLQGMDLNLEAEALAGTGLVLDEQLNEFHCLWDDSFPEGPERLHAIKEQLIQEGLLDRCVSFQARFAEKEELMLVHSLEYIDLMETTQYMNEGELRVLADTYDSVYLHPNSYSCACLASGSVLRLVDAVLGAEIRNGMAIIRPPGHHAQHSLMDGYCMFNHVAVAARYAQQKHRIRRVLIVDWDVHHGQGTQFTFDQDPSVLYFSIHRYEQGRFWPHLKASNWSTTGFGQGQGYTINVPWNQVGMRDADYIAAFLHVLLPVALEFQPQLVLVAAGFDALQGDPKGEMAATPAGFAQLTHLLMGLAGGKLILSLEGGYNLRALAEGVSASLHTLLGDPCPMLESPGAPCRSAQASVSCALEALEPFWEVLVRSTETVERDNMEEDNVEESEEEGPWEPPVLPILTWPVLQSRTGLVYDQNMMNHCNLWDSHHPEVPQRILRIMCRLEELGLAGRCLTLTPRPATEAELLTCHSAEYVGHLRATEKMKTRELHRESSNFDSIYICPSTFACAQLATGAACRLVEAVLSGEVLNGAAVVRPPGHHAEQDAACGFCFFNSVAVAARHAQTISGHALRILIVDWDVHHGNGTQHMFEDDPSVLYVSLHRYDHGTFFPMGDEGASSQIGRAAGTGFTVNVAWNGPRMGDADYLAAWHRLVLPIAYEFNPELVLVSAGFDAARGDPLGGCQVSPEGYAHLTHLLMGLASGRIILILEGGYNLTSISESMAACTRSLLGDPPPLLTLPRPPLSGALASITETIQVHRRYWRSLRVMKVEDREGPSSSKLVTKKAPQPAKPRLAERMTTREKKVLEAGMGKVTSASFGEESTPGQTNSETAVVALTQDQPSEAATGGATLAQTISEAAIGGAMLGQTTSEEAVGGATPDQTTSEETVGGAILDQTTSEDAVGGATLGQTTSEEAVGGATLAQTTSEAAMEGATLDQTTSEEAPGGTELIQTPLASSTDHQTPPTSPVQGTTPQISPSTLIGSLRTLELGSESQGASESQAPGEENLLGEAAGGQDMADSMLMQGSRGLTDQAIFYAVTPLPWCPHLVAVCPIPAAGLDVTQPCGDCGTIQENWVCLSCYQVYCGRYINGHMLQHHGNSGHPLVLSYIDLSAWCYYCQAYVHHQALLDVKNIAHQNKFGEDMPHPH

[2] = target: Protein deacetylase HDAC6 (Homo sapiens) (UniProt Q9UBN7); details: at 10 µM; remark: listed apart in the source

Molecule	inhibition [1] [%]	inhibition [2] [%]
COc1cc(NS(C)(=O)=O)ccc1Nc1c2ccccc2nc2ccccc12	76.6	
O=C(c1ccc2c(c1)OCO2)N1CCCCC1	21.9	
COc1ccc2c(c1)N(C[C@H](C)CN(C)C)c1ccccc1S2	14.6	
O=c1cc(N2CCOCC2)oc2c(-c3ccccc3)cccc12	1.23	
O=C(NC1CC1)c1cc(-c2cccs2)on1	75.4	
O=C(Nc1cc(-c2ccccc2)nn1-c1ccccc1F)c1ccc([N+](=O)[O-])cc1	73.6	
O=c1[nH]c2ccccc2n1CCCN1CCN(C(c2ccccc2)c2ccccc2)CC1	-9.27	
CC1(C)CNc2cc(NC(=O)c3cccnc3NCc3ccncc3)ccc21	87.1	
CCCN[C@H]1CCc2nc(N)sc2C1	14.3	
N[C@H](Cc1c[nH]c2ccccc12)C(=O)O	12	
COc1cc(/C=C2\CCC/C(=C\c3ccc(O)c(OC)c3)C2=O)ccc1O	35.9	
Oc1nc(O)c2nc(O)[nH]c2n1	12.1	
O=C(O)c1ccccc1	-0.18	
N#CN=C(NCCCCCCOc1ccc(Cl)cc1)Nc1ccncc1	-6.3	
Cc1ccc(NC(=O)c2ccc(CN3CCN(C)CC3)cc2)cc1Nc1nccc(-c2cccnc2)n1	36.3	
Nc1ncnc2c1nc(Br)n2[C@@H]1O[C@@H]2COP(=O)(O)O[C@H]2[C@H]1O	4.67	
CCO[C@@H](Cc1ccc(OCCc2ccc(OS(C)(=O)=O)cc2)cc1)C(=O)O	-7.27	
Oc1ccc(Nc2nc(-c3ccc(Cl)cc3)cs2)cc1	20.2	
Nc1nc2c(cnn2CCc2ccccc2)c2nc(-c3ccco3)nn12	61.6	
COc1ccc(/C=C/C(=O)Nc2ccccc2C(=O)O)cc1OC	40.8	
CSc1ccc2c(c1)C(N1CCN(C)CC1)Cc1ccccc1S2 (configuration not stated)	62.7	
CCOc1ccc(C(=O)OCCN(CC)CC)cc1	4.93	
CC/C(=C(/CC)c1ccc(O)cc1)c1ccc(O)cc1	19.4	

Molecule	inhibition [1] [%]	inhibition [2] [%]
CCn1c2ccccc2c2cc(CNC)ccc21	-7.52	
Cc1c(C(=O)NC2CCCCC2)sc2nc3ccc(N)cc3n12	49.8	
CC(C(=O)O)c1ccc2c(c1)CC(=O)c1ccccc1S2 (configuration not stated)	-3.14	
CC(C)[C@@H]1CC[C@@H](C)C[C@@H]1P(=O)(c1ccccc1)c1ccccc1	-9.96	
O=C(NCc1ccccn1)Nc1nnc(-c2ccco2)o1	1.12	
Cc1cc(C)c(S(=O)(=O)Nc2cccc(C(F)(F)F)c2)c(C)c1	97.6	
NC(=O)c1cccnc1	2.11	
N=C1NC(=O)/C(=C/c2ccc(O)cc2)S1	28.8	
Cc1cc(-c2nncc3c(C(C)(C)C)c(OCc4ncnn4C)nn23)no1	-0.39	
O=C(O)c1cc(-c2ccc(F)cc2F)ccc1O	60.9	
Cc1cccc(/C=C/c2ccccc2)n1	100	
O[C@@H](COc1cccc2ncccc12)CN1CCN([C@@H]2c3ccccc3[C@@H]3[C@H](c4ccccc42)C3(F)F)CC1	10.7	
CNCc1ccc(C)c(NC(=O)c2ccc(Nc3nc(-c4ccccc4)c4ccccc4n3)cc2)c1	-7.66	
Nc1c2c(nc3c1CCC3)CCCC2	13	
O=C(O)c1cccnc1C(=O)O	-0.23	
O=C(c1ccccc1)c1ccc2n1CCC2C(=O)O (configuration not stated)	66.7	
COc1cc(C)c2c(Oc3cccc(C(F)(F)F)c3)c(OC)cc(NC(C)CCCN)c2n1 (configuration not stated)	19.9	
TEPRENONE, CHEMBL5314356		27.9
CC(C)Oc1ccc2c(=O)c(-c3ccccc3)coc2c1	95.2	
CC(O)C(N)C(=O)O (configuration not stated)	8.96	
NC(=O)Nc1sc(-c2ccc(F)cc2)cc1C(N)=O	81.4	
C[C@]1(O)C[C@@H](c2nc(-c3ccc4ccc(-c5ccccc5)nc4c3)c3c(N)nccn32)C1	29.4	
BISMUTH SUBCITRATE POTASSIUM, CHEMBL1201186		16.3

Molecule	inhibition [1] [%]	inhibition [2] [%]
N#Cc1ccc(N(Cc2ccc(Br)cc2)n2cnnc2)cc1	7.87	
N#C/C(=C\c1ccc(O)c(O)c1)C(=O)NCCCc1ccccc1	88.2	
NCCCC(N)C(=O)O (configuration not stated)	-5.26	
O=C(O)Cc1ccc(-c2ccccc2)cc1	10.6	
Cc1ccc(S(=O)(=O)NC2c3ccccc3Oc3ccccc32)cc1	0.27	
O=C(O)c1cc(C(=O)O)c(C(=O)N(Cc2cccc(Oc3ccccc3)c2)[C@H]2CCCc3ccccc32)cc1C(=O)O	7.63	
CC(=O)Nc1ccc(C(=O)Nc2ccccc2N)cc1	-0.35	
Cc1c(F)cc(C(=O)NC2CC2)cc1-c1ccc(C(=O)NCC(C)(C)C)cn1	-6.14	
CCCc1c(OCCCCc2nnn[nH]2)ccc(C(C)=O)c1O	4.66	
C[C@@]1(C(=O)N[C@@H](CCC(=O)O)C(=O)O)CCCN1C(=O)CN (H-Gly-[αMeP]-Glu-OH)	-8.16	
CC(=O)Nc1cccc(O)c1	34.1	
Cn1nc(-c2ccc(C(F)(F)F)cc2)nc2c(=O)n(C)c(=O)nc1-2	12.3	
Cc1c(C)c2c(c(C)c1O)CCC(C)(C)O2	20.7	
COC(=O)Nc1nc2cc(C(=O)c3ccccc3)ccc2[nH]1	-5.79	
COc1ccc(C(=O)Nc2sc3c(c2C(N)=O)CCCC3)cc1OC	31.6	
O=C(N[C@@H]1CC[C@@H](c2cccc(F)c2F)CN(CC(F)(F)F)C1=O)N1CCC(n2c(=O)[nH]c3ncccc32)CC1	21.5	
N#Cc1cnc2cnc(NCc3cccnc3)cc2c1Nc1ccc(F)c(Cl)c1	-0.05	
O=C(CCCl)NCc1ccccc1	-3.62	
N=C(N)SCCc1ccc(OCc2ccc([N+](=O)[O-])cc2)cc1	9.62	
O=C(Nc1ccccc1)C12CC1/C(=N\O)c1ccccc1O2 (configuration not stated)	16.1	
O=C(O)c1ccccc1Nc1cccc(OCc2ccc3ccccc3n2)c1	14.8	
